Test results taken from the supplement of paper PMC3334620.
Whole data set: some 33,000 sequences, median “E-score (-0.5 to 0.5)” near -0.0014, cut for the highest 2% near 0.25. The full list was thinned out, with the highest values kept by preference.

These sequences were tested against T1, Cad1 (UniProt P24813) (assay: PBM E-score (8-mer binding enrichment) (E-score (-0.5 to 0.5)); higher = stronger / more preferred TF binding). Conditions: protein concentration: 100 nM; construct: GST-full length.
T1 sequence: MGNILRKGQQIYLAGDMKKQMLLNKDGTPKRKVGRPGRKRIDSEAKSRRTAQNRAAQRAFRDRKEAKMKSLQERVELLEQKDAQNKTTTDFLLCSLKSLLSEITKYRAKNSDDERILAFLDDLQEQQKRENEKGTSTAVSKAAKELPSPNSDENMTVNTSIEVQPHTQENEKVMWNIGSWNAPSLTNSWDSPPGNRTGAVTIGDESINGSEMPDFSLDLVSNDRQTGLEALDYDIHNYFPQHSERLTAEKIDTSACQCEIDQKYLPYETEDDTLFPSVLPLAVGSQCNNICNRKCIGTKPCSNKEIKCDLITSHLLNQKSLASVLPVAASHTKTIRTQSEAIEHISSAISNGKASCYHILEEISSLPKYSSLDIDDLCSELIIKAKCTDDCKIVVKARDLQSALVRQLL
Summary of the method: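 E-scores (a modified Wilcoxon-Mann-Whitney statistic) were assigned by the Universal PBM Analysis Suite to every ungapped eight-base word pooled with its reverse complement. The input came from universal all-10-mer Agilent arrays made double-stranded by primer extension and probed with GST-tagged yeast transcription factors at about 100-200 nM. Fluorescent anti-GST detected bound protein, and masliner normalised the scans.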

Sequence | PBM E-score
CCGCGCGA | 0.295
AACACAGG | -0.0364
TCGTTAGA | 0.0445
CCAAAATA | 0.147
ACTATTAC | 0.149
ATCGCATA | 0.0254
AGTCGACA | 0.22
TTACTAAA | 0.374
CTCAATTC | 0.066
AGAAAGAA | 0.0147
GGTAATTA | 0.186
TGGGAACA | -0.0827
CTTAATCA | 0.141
GTATATAC | -0.0771
AAATTACT | 0.314
GAATGATA | 0.223
ATGGACCC | -0.0809
CAAGCGCA | 0.262
CAGCGCGG | 0.112
CGGGCAGA | 0.0491
AGATTTCC | 0.185
GCGCATCC | -0.0757
GTTCATGA | 0.262
ATTAGATG | 0.263
AAATCGGG | 0.0578

Sequence | PBM E-score
ACTGGTCA | -0.0283
AAATAAAA | -0.0112
AGTTCATC | 0.0446
TATTATAA | 0.185
CGCTAGCA | -0.0293
ATAACGAC | 0.189
GTCGAAGA | -0.0249
CGCGTTAC | 0.139
ATAATACG | 0.186
TACTACTA | 0.157
ACGGCATA | 0.16
TCATGACA | 0.301
ATGCATCA | 0.308
CATTCGTC | 0.0375
TAACGAAA | 0.26
TAGCGCCA | 0.0297
ATATCCCA | 0.0408
GATTAATC | 0.355
CGCGCGCA | 0.242
AAGCGCTA | 0.107
AATAATAC | 0.205
CTTATCAA | 0.256
ATTATCAA | 0.297
AAGTCATG | 0.0989
CTCCCTGA | -0.247

Sequence | PBM E-score
CAATTATG | 0.105
CTCGCCAC | -0.0198
TTATTCAA | 0.252
AAGTGGAA | -0.0197
GGCGTTAC | -0.0303
GGAATGAC | -0.179
CCCAGATA | -0.0901
ATACGTAT | 0.298
TGAACTAA | -0.063
AAATTAGG | 0.13
AAAAGTGT | -0.074
AGCTACTA | 0.0659
CCTAATAA | 0.0868
CGGAACAC | 0.235
CCCTAATC | -0.076
CATTACAA | 0.277
GAACCTGC | -0.018
TAAAATAA | 0.164
AACAAATA | 0.186
TGATATAA | -0.0984
AGTGTGAC | -0.0643
CTTACGTA | 0.328
AATCCGAC | 0.00376
AAGCCGGT | -0.024
CGATTGTC | 0.174

Sequence | PBM E-score
ACAGCATG | -0.053
CTATAGCA | -0.0148
AATGTAAA | 0.193
AATAAATA | 0.313
CCAGTGCC | -0.0306
AGAAGAAT | -0.0672
TGACGTCA | 0.334
GGAATCGA | 0.00927
TAAACTAA | 0.186
CCCGCCTA | 0.0947
CTCGATTA | 0.276
CCACTATC | -0.0188
ATAAGCGC | 0.139
AATATCGG | 0.183
AGCGGACC | -0.113
AAACCGCA | -0.213
ACGCATGG | -0.215
TAATTATA | 0.306
CACGATGC | -0.0719
CAATCAAC | 0.228
ATTTGTTA | 0.203
TGCGTGAA | 0.0712
AATGCGCC | -0.00918
TGTGTTAA | 0.19
ATTACGAA | 0.327

Sequence | PBM E-score
GGTAGTCA | -0.206
GCCACAGC | -0.115
AATTACTC | 0.239
ACTGCGCG | 0.0621
ATCAATCA | 0.13
AATCACGT | 0.184
AAACCGCG | 0.271
ACGAAAAG | 0.0611
CCCTCCCG | -0.226
AAGCCTCG | -0.00547
CGAGACCA | -0.0428
ACGCCTAT | -0.161
AATAGCGG | -0.0047
GCTGAACC | -0.0931
CTTATTCA | 0.17
AATATATT | 0.322
CCGTTAAC | 0.0965
CGCTCCAA | 0.0125
AACTAATA | 0.351
CACTAACC | 0.0546
GCCGCCGA | 0.277
ATCGTGCA | 0.166
CGTTGGAC | -0.137
GCAAAAGA | -0.0108
GCTTACAA | 0.308

Sequence | PBM E-score
ATTGATTC | 0.12
CTATCATA | 0.148
CAGCTGAC | 0.182
CTAAGCAA | 0.0503
AGCAATCG | 0.27
AATACTCC | -0.123
AAACAAAA | -0.0143
ATGCGCGC | 0.238
CAAGTGGA | -0.0832
ACAAATGC | 0.255
GCGGCCGC | 0.175
AATTATGG | 0.216
CTTATATA | 0.331
CTATATCC | -0.0465
AGCGTGAG | -0.0272
GTCTAGTA | 0.0789
CTTAGTCC | -0.0572
GTTTATTA | 0.293
ATATCGTG | 0.164
CTTATTAC | 0.218
AGCATCCA | -0.168
ATAGATAA | 0.125
ATACGCAA | 0.119
ATCCGGAC | 0.131
CCGCCCTA | -0.00222

Sequence | PBM E-score
AGAATTCA | 0.126
CTGAGGCC | -0.0469
CTACTTCA | -0.0482
AACCGCGA | 0.287
CATAGCAC | -0.0299
AAACATAA | -0.131
AGTTGAGA | -0.0203
CTGCGCGC | 0.302
ACTAAGCG | 0.3
CACGCACG | -0.131
ATTAGTGG | 0.163
ATTTGTCC | 0.253
AATATTCA | 0.157
ACTTAGTC | -0.016
ATCGATCG | 0.188
AGGTGTAG | -0.128
CACAAATG | -0.0179
CGATCCGA | 0.251
ACAGCTAT | -0.0503
GTAGATCA | 0.0116
ACGGAACC | 0.218
ATTAGCAG | 0.0216
